# Records with an inconclusive call do not appear. The source made the active and inactive calls. Calls come from the whole dose curve; as a rule, active = well fitted activation curve with a large enough effect in the repeat runs; inconclusive = weak or mixed curves; inactive = flat fitted curve, though single readings scatter.
# Assay: A CellTox Green Cytotoxicity Assay to monitor cytotoxicity in HepG2 cells - 24 hour (AID 1224878); note: nearly all actives have a fitted effect of over 45% in size
# Details: CellTox Green fluorescence; series mostly up to 76.8 µM; cytotoxicity: at the top concentration
# From the text: National Center for Advancing Translational Sciences [NCATS]
# NIH Chemical Genomics Center [NCGC]
# U.S. Environmental Protection Agency [EPA]
# National Institutes of Environmental Health Sciences [NIEHS]
# National Toxicology Program [NTP]
# Cell-based models are critical for drug discovery. Determining the natural cytotoxic effects resulting from test compounds is an essential research activity. A CellTox Green Cytotoxicity Assay to monitor cytotoxicity in real time of continues cell culture during 40 hours of the compound treatment was used to screen Tox21 10K library compounds in HepG2 cells. CellTox Green Cytotoxicity Assay is a nonlytic, homogeneous, biofluorescent method to measure cytotoxicity in cell culture after experimental manipulation. The assay system uses a proprietary asymmetric cyanine dye that is excluded from viable cells but preferentially stains the dead cell's DNA. […] Viable cells produce no appreciable increases in fluorescence. Therefore, the fluorescence signal produced by the binding interaction with dead cell DNA is proportional to cytotoxicity.
# The mixture of HepG2 cell suspension and reagents were dispensed at 600cells/6 ul/well in 1536-well tissue culture treated black solid bottom plates using a Multidrop dispenser. After the assay plates were incubated at a 37 C/5% CO2 incubator for 5 hours, 23 nL of compounds dissolved in DMSO, positive and negative controls was transferred to the assay plate by a pintool work station. The plates were incubated at 37 C for 40 hours. The fluorescence intensity were measured at 0h, 8h, 16h, 24h, 32h and 40h time points using ViewLux plate reader during compound treatment.
# % is set by controls: 0 for no effect and ±100 for the full control effect.
row,SMILES,cytotoxicity
1,CCCCCCOC(=O)CCCCC(=O)OCCCCCC,0.288% (inactive)
2,Nc1nc2c(ncn2COC(CO)CO)c(=O)[nH]1,-25.6% [at 35.3 µM] (inactive)
3,NC(=O)Nc1ccccc1,-8.54% (inactive)
4,CCC(=O)OC(C)c1ccccc1 (stereo not given),-6.13% (inactive)
5,O=C1NC(=O)[C@@]2(CCOc3ccc(F)cc32)N1,-11.3% [at 35.3 µM] (inactive)
6,O=C1CC2CC1C1CCCC21 (stereo not given),-13% (inactive)
7,NC(=O)c1ccc([N+](=O)[O-])cc1,-0.0467% (inactive)
8,NS(=O)(=O)c1ccc(C(=O)O)cc1,-21.3% [at 35.3 µM] (inactive)
9,O=C(O)c1ccccc1OP(=O)(O)O,-13.6% [at 35.3 µM] (inactive)
10,CCCCOCCOCCOCCCC,0.152% (inactive)
11,NCCCNCCSP(=O)(O)O,-8.81% [at 6.97 µM] (inactive)
12,NS(=O)(=O)c1ccccc1Cl,0.735% (inactive)
13,CC(=O)N(CC(O)CO)c1c(I)c(C(=O)NCCO)c(I)c(C(=O)NCC(O)CO)c1I (stereo not given),-10.5% [at 35.3 µM] (inactive)
14,CCC(C)S (stereo not given),1.18% [at 2.72 µM] (inactive)
15,CC(C)NCCCC1(C(N)=O)c2ccccc2-c2ccccc21,-3.07% [at 35.3 µM] (inactive)
16,CCC(C)C1CCCCC1=O (stereo not given),-2.48% (inactive)
17,N[C@H]1CN(c2c(F)cc3c(=O)c(C(=O)O)cn(C4C[C@H]4F)c3c2Cl)CC12CC2 (stereo not given in full),-2.52% [at 35.3 µM] (inactive)
18,CCn1nc(C(=O)O)c(=O)c2cc3c(cc21)OCO3,-8.76% [at 35.3 µM] (inactive)
19,COC(=O)c1ccc(C)cc1C1=NC(C)(C(C)C)C(=O)N1 (stereo not given),0.375% (inactive)
20,O=C1CCCC(=O)C1,-9.41% (inactive)

row,SMILES,cytotoxicity
1,O=C(CCCN1CCN(c2ccccn2)CC1)c1ccc(F)cc1,-0.257% [at 35.3 µM] (inactive)
2,NC(CSCC(=O)O)C(=O)O (stereo not given),-23.5% [at 35.3 µM] (inactive)
3,O=C1OC(=O)C2CCCCC12 (stereo not given),-8.09% (inactive)
4,Brc1c(NC2=NCCN2)ccc2nccnc12,-6.63% [at 35.3 µM] (inactive)
5,O=C(O)CN(CCOCCOCCN(CC(=O)O)CC(=O)O)CC(=O)O,-22.1% [at 0.29 µM] (inactive)
6,N[C@H](C(=O)O)c1ccc(O)cc1,-8.13% [at 15.8 µM] (inactive)
7,C=C(C)CS(=O)(=O)O,-15.7% (inactive)
8,CC(C)NC(=O)NC(C)C,-5.91% (inactive)
9,CCCCCCCCCCCCCCCCC,-13.9% (inactive)
10,CC1(C)C(O)C(C)(C)C1O (stereo not given),0.752% (inactive)
11,FC1(F)C(F)(F)C(F)(F)C2(F)C(F)(F)C(F)(F)C(F)(F)C(F)(F)C2(F)C1(F)F (stereo not given),-8.93% [at 35.3 µM] (inactive)
12,CCn1ccnc1CC1COc2ccccc2O1 (stereo not given),-0.869% [at 35.3 µM] (inactive)
13,Nc1ccc(S(=O)(=O)Nc2ccnn2-c2ccccc2)cc1,-1.77% [at 15.8 µM] (inactive)
14,Cc1nc2c([nH]1)c(=O)n(C)c(=O)n2Cc1ccco1,-5.74% [at 35.3 µM] (inactive)
15,CCN(Cc1ccncc1)C(=O)C(CO)c1ccccc1 (stereo not given),-0.81% [at 35.3 µM] (inactive)
16,NC(=O)c1ccc(N)cc1,-4.46% (inactive)
17,N=C(N)c1ccc(OCCCOc2ccc(C(=N)N)cc2)cc1,-10.9% [at 35.3 µM] (inactive)
18,CCS(=O)(=O)c1ccc(OC)c(C(=O)OC)c1,-13.3% [at 35.3 µM] (inactive)
19,CO/N=C(/C(=O)N[C@@H]1C(=O)N2C(C(=O)OCOC(=O)C(C)(C)C)=C(C)CS[C@H]12)c1csc(N)n1,1.39% [at 35.3 µM] (inactive)
20,Cc1c(NC(C)C)c(=O)n(-c2ccccc2)n1C,0.243% [at 35.3 µM] (inactive)

# From PubChem BioAssay (Tox21)
